Screens from PubChem BioAssay.
Sampled rows, rich in hits. Any-hit rate of the full collection: about 3.4%.
GPR151 ag: human GPR151 activation | activation, % at 11.2 µM | 650,000 tested, 1% active | PathHunter beta-arrestin GPR151 cells, luminescence; in the data active means activation above about 4.9%
TEAD-YAP block: TEAD-YAP interaction inhibition; HEK-TIYL cells, TEAD-Gal4/YAP UAS-luciferase luminescence; inhibition, % at 9.12 µM; 640,000 tested, 1.4% active; in the data active means inhibition above about 32%
FBW7 activator: human FBW7 E3 ligase activation, primary screen. normalized activity (activation), % at 26.1 µM. AlphaScreen FBW7–phospho-cyclin E peptide binding, activator screen. 650,000 tested, 0.13% active; in the data active means normalized activity above about 1.9%;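 further: purified mutant Fbw7 with reduced substrate affinity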
MITF primary: inhibitors of human MITF. 650,000 tested, 0.91% active. inhibition, % at 2.6 µM. AlphaScreen MITF homodimerization, bead proximity signal. O75030. AID 1259374; in the data active means inhibition above about 50%
Target sequence (O75030 whole entry, looked up): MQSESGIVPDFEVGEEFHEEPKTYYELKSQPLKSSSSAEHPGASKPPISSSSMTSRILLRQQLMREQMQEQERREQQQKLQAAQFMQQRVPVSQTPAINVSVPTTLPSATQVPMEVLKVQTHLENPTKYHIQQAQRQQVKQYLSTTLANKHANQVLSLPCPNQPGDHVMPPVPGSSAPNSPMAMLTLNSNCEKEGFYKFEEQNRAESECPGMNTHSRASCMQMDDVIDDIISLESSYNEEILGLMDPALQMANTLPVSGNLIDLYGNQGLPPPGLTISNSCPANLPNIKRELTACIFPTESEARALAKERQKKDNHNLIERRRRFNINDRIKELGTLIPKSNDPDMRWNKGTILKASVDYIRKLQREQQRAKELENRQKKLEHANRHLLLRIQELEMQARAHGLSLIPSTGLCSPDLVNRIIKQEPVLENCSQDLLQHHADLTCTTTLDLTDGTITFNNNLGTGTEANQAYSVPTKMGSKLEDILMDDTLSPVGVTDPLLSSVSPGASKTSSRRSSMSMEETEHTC
GPR151 confirm: human GPR151 activation, confirmation screen | shares compounds with GPR151 ag | GPR151 PathHunter beta-arrestin cells, luminescence, 90 min; % of EA-reagent control over plate median | activation, % at 11.2 µM | 6,700 tested, under 10 active | AID 1508609;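 active means mean percent activation across replicates above the confirmation screen cutoff of 4.91%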
GPR119 ag: counter-screen for GPR151 activators: effect on human GPR119 | shares compounds with GPR151 ag | GPR119 PathHunter beta-arrestin cells, luminescence, 90 min; 0 = compound-well median, 100 = enzyme-acceptor control | activation, % at 11.2 µM | 6,700 tested, 0.3% active;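 active means mean percent activation in the counterscreen above 29.09%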;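 further: counterscreen on off-target GPR119 to flag nonselective hits from the GPR151 activator screen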
Of the large screens only hits and unclear results are named; the others gave an inactive call (follow-up assays come after a bar, where shown).

O=S(=O)(c1ccccc1)c1cnc2ccccc2c1N1CCCC1	none
COc1ccc(CNC(=O)CCCc2nc3ccccc3c(=O)[nH]2)cc1	GPR151 ag 6.3 | GPR151 confirm inactive | GPR119 ag inactive
COc1ccc(C(=O)Nc2cccnc2)cc1OC	none
O=C(NC1=NCCS1)c1sc2cc(F)ccc2c1Cl	GPR151 ag 7.4 (no result: TEAD-YAP block, FBW7 activator, MITF primary) | GPR151 confirm inactive | GPR119 ag inactive
CCOc1ccc(NC(=O)CN2CCC(n3cnc4cccnc43)CC2)cc1	none
COCCCNC(=O)COc1ccc(C)c(C)c1	GPR151 ag 10 | GPR151 confirm inactive | GPR119 ag inactive
Cc1ccc(CC(=O)NCc2nc(-c3ccccc3)no2)cc1	GPR151 ag 5.7 | GPR151 confirm inactive | GPR119 ag inactive
O=S(c1cc(Cl)cc(Cl)c1O)c1cc(Cl)cc(Cl)c1O	GPR151 ag 6.9 | GPR151 confirm inactive | GPR119 ag inactive
Cc1cc(C(=O)Nc2ccc(F)cc2F)ccc1[N+](=O)[O-]	GPR151 ag 5.2 | GPR151 confirm inactive | GPR119 ag inactive
CN1CSC2=C(C#N)C(c3cccc(OCc4ccccc4)c3)CC(=O)N2C1 (configuration not stated)	GPR151 ag 8.7 | GPR151 confirm inactive | GPR119 ag inactive
CCOC(=O)c1c(-c2ccccc2)oc2ccc(OCC(=O)c3ccccc3)cc12	none
Cc1ccc(-n2c(C)cc(C=C3C(=O)NC(=O)NC3=O)c2C)cc1	GPR151 ag 8.6 | GPR151 confirm inactive | GPR119 ag inactive
COc1ccc(/C=N/NC(=O)CNC(=O)c2ccccc2Br)cc1OC	GPR151 ag 7.6 | GPR151 confirm inactive | GPR119 ag inactive
Cn1nc(CC(=O)Nc2ccc(Br)cc2F)c2ccccc2c1=O	none
CC1CCCC(NC(=O)C2N(CCCN3CCOCC3)C(=O)C3C(C(=O)Nc4ccc(F)c(Cl)c4)C4C=CC32O4)C1C (configuration not stated)	none
CC(Oc1cccc(Br)c1)C(=O)Nc1ccc2c(c1)OCO2 (configuration not stated)	GPR151 ag 5.4 | GPR151 confirm inactive | GPR119 ag inactive
CCc1ccc(OC(=O)c2ccc(C(=O)Oc3ccc(CC)cc3)nc2)cc1	GPR151 ag 5.4 | GPR151 confirm inactive | GPR119 ag inactive
CCOC(=O)c1[nH]c(C)c(C(=O)OCc2nc3ccc(Cl)cc3n2CCO)c1C	GPR151 ag 6.3, TEAD-YAP block 56 | GPR151 confirm inactive | GPR119 ag inactive
[O-][n+]1ccccc1SSc1cccc[n+]1[O-]	GPR151 ag 6.9, TEAD-YAP block 96 | GPR151 confirm inactive | GPR119 ag inactive
CCOc1ncccc1C(=O)N[C@@H](CCSC)c1nc2ccccc2[nH]1	none
CCN(C)c1nc2nonc2nc1NC1CCCC1	GPR151 ag 5.2 | GPR151 confirm inactive | GPR119 ag inactive
OC(c1cccnc1)c1ccc2c(c1)CN(Cc1cccc(Cl)c1)CCO2 (configuration not stated)	GPR151 ag 41 | GPR151 confirm inactive | GPR119 ag inactive
CCOC(=O)c1c(NC(=O)CCc2ccccc2)sc(C(=O)Nc2ccccc2C)c1C	none
O=C(CCC(=O)Nc1ccc(F)cc1)N/N=C/c1ccc(Br)cc1	none
O=C(COc1ccccc1-c1ccccc1)NNC(=O)COc1ccccc1[N+](=O)[O-]	GPR151 ag 7.1 | GPR151 confirm inactive | GPR119 ag inactive
C/C(=N\Nc1ccc(C(F)(F)F)cc1[N+](=O)[O-])C1CC1	none
CCCC(=O)Nc1nn2c(CC(C)C)nnc2s1	GPR151 ag 7.1 | GPR151 confirm inactive | GPR119 ag inactive
O=c1c2sc(=S)n(-c3cccc(C(F)(F)F)c3)c2[nH]c(=S)n1-c1ccccc1	none
O=C(COCc1nc2ccccc2c(=O)[nH]1)NC1CCCCC1	none
NS(=O)(=O)c1ccc(CNC(=S)Nc2ccc(Br)cc2Cl)cc1	none
Cc1ccc(Cn2ccnc2SCC(=O)Nc2ccccc2F)cc1	GPR151 ag 8.6 | GPR151 confirm inactive | GPR119 ag inactive
CCOc1ccc(-n2nc(C(=O)Nc3ccc(OC)c(OC)c3)c3ccccc3c2=O)cc1	GPR151 ag 5.6 | GPR151 confirm inactive | GPR119 ag inactive
CCN(CC)c1c(-c2ccccc2)c2cc(Br)ccc2[nH]c1=O	GPR151 ag 5.9 | GPR151 confirm inactive | GPR119 ag inactive
Cc1ccc(Sc2ccc3noc4c3c2C(=O)c2ccccc2-4)cc1	GPR151 ag 11 | GPR151 confirm inactive | GPR119 ag inactive
Cn1cc(CCCC(=O)NCCN2CCOCC2)c2ccccc21	none
COc1cc(Nc2nc(=S)[nH]c3ccccc23)cc(OC)c1OC	none
CCc1cccc(CC)c1N1C(=O)c2ccccc2C1=O	none
COc1ccc(/C=N/NC(=O)CNc2ccc3ccccc3c2)cc1Cl	none
CC(=O)c1cc2c(N)c(C(=O)Nc3cccc([N+](=O)[O-])c3)sc2nc1C	none
CCOc1ccc(C(=O)N(Cc2nc(-c3ccc(OC)cc3)no2)C(C)C)cc1OCC	none
CCOc1ccc(N(C(C)C(=O)Nc2ccccc2Cl)S(C)(=O)=O)cc1 (configuration not stated)	none
CN(C)c1ccc(NC2=CC(=O)N(Cc3ccco3)C2=O)cc1	GPR151 ag 5.1 | GPR151 confirm inactive | GPR119 ag inactive
O=C(N/N=C\c1c(O)ccc2ccccc12)c1cccc2cc[nH]c12	none
COc1ccccc1N1C(=O)NC(=O)/C(=C/c2ccc(C)o2)C1=O	none
CCCCOC(=O)Nc1ccc(S(=O)(=O)Nc2cccc([N+](=O)[O-])c2)cc1	GPR151 ag 5.3 | GPR151 confirm inactive | GPR119 ag inactive
CC(C)(C)C(=O)NNC(=O)COc1ccccc1-c1ccccc1	none
CCOC(=O)C1=C(C)N=c2s/c(=C\c3ccc(OC)c(Br)c3)c(=O)n2C1c1ccc(OC)c(OC)c1 (configuration not stated)	none
COc1ccc(C(=O)NNC(=S)NC(=O)c2cccc([N+](=O)[O-])c2)cc1OC	none
N#Cc1c(-c2ccccc2)cc(-c2ccccc2)nc1SCc1ccc(Cl)cc1	GPR151 ag 5.5 | GPR151 confirm inactive | GPR119 ag inactive
Oc1ccc2nc(-c3ccccc3)[nH]c2c1	none
Cn1c(SCC2CCCCO2)nnc1-c1ccccc1 (configuration not stated)	none
Cc1ccc(Nc2nnc(SCC(=O)NC(C)(C#N)C(C)C)s2)cc1 (configuration not stated)	none
